Screening results from PubChem BioAssay.
Only a selection was taken, and hits are over-represented in it overall.
ALR inh = blocks human ALR sulfhydryl oxidase activity; P55789; purified ALR, DTT oxidation, H2O2 HRP-luminol luminescence; inhibition, % (test concentration not listed); hit rate 3.8% among 290,000;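 active = mean replicate inhibition above about 79%, with every replicate also reaching it, limit read from the data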
Target sequence (P55789 whole entry, looked up): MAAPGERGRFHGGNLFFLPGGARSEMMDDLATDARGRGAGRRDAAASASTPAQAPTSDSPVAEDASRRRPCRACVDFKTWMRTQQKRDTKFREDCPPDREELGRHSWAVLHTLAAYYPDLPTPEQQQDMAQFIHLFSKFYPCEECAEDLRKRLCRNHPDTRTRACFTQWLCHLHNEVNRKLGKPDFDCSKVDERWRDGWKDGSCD
ARNT-TACC3 inh = ARNT/TACC3 interaction disruption. AlphaScreen His-ARNT PAS-B/GST-TACC3 binding, luminescence; TACC3 fragment carries E629A point mutation. hit rate 0.66% among 390,000. AID 623870. inhibition, % at 9.99 µM;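 active = mean inhibition of replicates at least 50% and at least half of replicates each reaching 50%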;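 also: 0% = complete ARNT plus TACC3 wells and 100% = ARNT alone without TACC3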
PDI inh = inhibitors of human protein disulfide isomerase; PDI insulin aggregation turbidity, A650, 90 min; inhibition, % at 10 µM; hit rate 0.052% among 350,000; AID 588391;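 active = mean inhibition across replicates of 30% or more, whatever share of single replicates reach that level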
PglD inh = PglD (C. jejuni) enzyme inhibition; purified PglD enzyme, DTNB colorimetric CoA detection; hit rate 0.098% among 360,000; inhibition, % at 12.5 µM; in the data active = inhibition above about 16%, passing the limit was not always enough
ERp5 inh = blocks human ERp5 reductase activity on insulin | Q15084 | ERp5 insulin aggregation, absorbance 650 nm, 90 min | inhibition, % at 9.99 µM | hit rate 0.05% among 350,000;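 active = mean replicate inhibition above about 25%, with every replicate also reaching it, limit read from the data, passing the limit was not always enough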
NRP1-CendR mod = alters CendR peptide binding to human NRP-1; O14786; FAM-RPARPAR peptide binding to NRP-1, fluorescence polarization; inhibition, % at 25 µM; hit rate 0.85% among 360,000; AID 602438;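 active = inhibition or corrected inhibition above about 18%, plus a signal ratio from 0.5 to 1.5, limit read from the data, passing the limit was not always enough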
Starred values were filed as active, the others as inactive; . = no result given.

SMILES | ALR inh | ARNT-TACC3 inh | PDI inh | PglD inh | ERp5 inh | NRP1-CendR mod
COc1cc(/C=C/C(=O)CC(=O)/C=C/c2ccc(O)c(OC)c2)ccc1O | 35 | 3 | 2 | -2 | -5 | 141
COc1ccccc1Nc1nc(C2(C)CCC(=O)O2)cs1 (stereo unspecified) | 96* | 4 | -2 | -4 | . | 2
C[C@H](CO)N1C[C@H](C)[C@H](CN(C)C(=O)Nc2ccc(F)cc2)OCCCC[C@H](C)Oc2ccc(NC(=O)NC3CCCCC3)cc2C1=O | . | 1 | . | 0 | 9 | .
Cc1nc(SCC(=O)c2ccccc2)n[nH]1 | 90* | -3 | 8 | . | . | -1
COc1ccc(CCC(=O)N2CCCC(Nc3ccc(C)c(C)c3)C2)cc1OC (stereo unspecified) | 99* | 4 | -2 | -10 | 10 | 5
Cc1ccc(N(CCC#N)C(=O)CSc2ccc3c(c2)OCCO3)cc1 | 99* | -1 | 2 | . | . | 1
O=C(N/N=C/c1ccc(O)cc1)c1nc(-c2ccccc2)n(-c2ccccc2)n1 | 98* | 2 | 4 | 1 | . | 14
O=c1[nH]c(S)c(/C=C2\C=Nc3ccccc32)s1 | 99* | . | -1 | 4 | 4 | -11
Cn1cccc1/C=N/n1c(-c2ccc(Cl)cc2)n[nH]c1=S | -7 | . | 0 | . | . | 0
CC1(C)CC(=O)C(C=NCCc2ccc(O)cc2)=C(O)C1 | 96* | 3 | 7 | -6 | . | 1
Cc1ccc(C(=O)N/C(=C\c2sccc2C)C(=O)NCc2ccncc2)cc1 | . | -4 | 7 | . | . | -12
O=C(c1cccc(Cl)c1)C1CCCN(Cc2ccc(N3CCNC3=O)cc2)C1 (stereo unspecified) | 96* | 11 | -3 | -3 | 1 | -10
O=C(NCC1CCCCC1)c1ccc(Cl)c(S(=O)(=O)N2CCOCC2)c1 | . | . | 8 | 0 | 0 | 6
CC(C)(CO)Cc1cc(C(C)(C)C)c(O)c(C(C)(C)C)c1 | -10 | -1 | 6 | 5 | 2 | 17*
CC(C)C#Cc1cnc2c(c1)C(=O)N([C@H](C)CO)C[C@H](C)[C@H](CN(C)C(=O)Nc1cc(F)ccc1F)O2 | . | -4 | . | 1 | -4 | .
C[C@H](CO)N1C[C@H](C)[C@H](CN(C)CC2CCOCC2)Oc2ncc(-c3cccc(F)c3)cc2C1=O | . | 13 | . | 0 | 0 | .
COc1ccc(C(=O)NC(=S)NNC(=O)c2cccnc2)cc1 | 99* | 40 | -1 | 0 | 3 | 6
COc1ccc2nc(-c3ccc(N)cc3)[nH]c2c1 | 99* | 0 | -2 | 7 | . | -1
CCOc1ccc(-c2nnc3ccc(SCC(=O)NCc4ccco4)nn23)cc1 | 0 | -1 | -14 | -2 | . | -7
CCCNC(=O)[C@H]1[C@H](CO)[C@H]2Cn3c(ccc(-c4cccnc4)c3=O)[C@H]2N1Cc1cocn1 | . | . | . | . | 3 | .
CC=Cc1ccc2n(c1=O)C[C@H]1[C@H](CO)[C@@H](C(=O)NCc3ccccn3)[C@@H]2N1CCC (mixture of isomers) | . | 7 | . | 3 | 0 | .
Cc1ccc(N2C(=O)CSC2c2ccc3c(c2)OCO3)cc1 (stereo unspecified) | 99* | -2 | 0 | . | . | -7
COCC(=O)N1C[C@@H](C)[C@H](OC)CN(C)C(=O)c2ccc(NC(=O)C3CCC3)cc2OC[C@@H]1C | . | -4 | . | 1 | 1 | .
CC(C)C(NC(=O)CCNC(=O)c1ccc(C(C)(C)C)cc1)c1nc2ccccc2[nH]1 (stereo unspecified) | 0 | 1 | 1 | . | 1 | 5
O=[N+]([O-])c1ccc2nc(-c3cccnc3)[nH]c2c1 | -2 | 3 | -2 | -3 | 4 | -4
C=CCN1C=C2C(=O)C(C)(OC(=O)c3cccs3)C(=O)C=C2C=C1CCCC(=O)OC (stereo unspecified) | -32 | 15 | -14 | -2 | -3 | 28*
O=C(c1ccc(Cl)cc1)c1cnc(-c2ccccc2)s1 | . | 0 | -3 | . | . | -4
CCO[C@@H]1OC(C(=O)NCc2ccccc2)=C[C@H](C)[C@H]1CCCO | -14 | 5 | -1 | -2 | 4 | 26*
CCCNC(=O)N(C)C[C@H]1Oc2cc(-c3ccc(C)cc3)ccc2S(=O)(=O)N([C@@H](C)CO)C[C@H]1C | . | 6 | . | -2 | -10 | .
Oc1ccc(/C=N/N(c2ccccc2)c2ccccc2)c(O)c1O | . | 13 | 3 | -2 | 5 | 3
